In PubChem BioAssay (NCATS) one finds outcome and max response data, which are given here for 29 compounds.

The structures appear in SMILES notation. Results filed as inconclusive are left out. A number with no mark means an inactive call. Activity calls are given as the source filed them. Calls follow the shape of the dose curve; as a rule, active = well fitted inhibition curve with a large enough effect; inconclusive = small, poorly fitted or top-dose-only effect; inactive = flat fitted curve, though single readings scatter. *1 amine or outer side, *2 acyl side, *3 side chain or, on linkers, in order; H or OH if unused. Where a SMILES comes first, the peptide text is derived from it. Bridges are numbered along the chain shown (N, C = ends). [ ]: non-standard residue; d: D form. The star is where a group is joined. ξ: configuration not given here. ξhTyr(3S-OH,4S-OH,3'-OSO3H) = NC(C(=O)O)[C@H](O)[C@@H](O)c1ccc(O)c(OS(=O)(=O)O)c1; Orn(4R-OH,5R-OH) = O=C([C@H](C[C@@H](O)[C@@H](O)N[*:3])N[*:1])[*:2]; X2 = CCCCCOc1ccc(-c2cc(-c3ccc(C(=O)*)cc3)no2)cc1; X3 = C[C@H]1CN([*:1])C(C(=O)[*:2])[C@H]1O; ξGln(3R-OH) = NC(=O)C[C@@H](O)C(N)C(=O)O; ξPro(4R-OH) = O=C(O)C1C[C@@H](O)CN1; ξThr(3R) = C[C@@H](O)C(N)C(=O)O
% is scaled to controls: 0 for no effect and ±100 for the full control effect.

The test deals with HaCat. Description: Cytotoxic Profiling of Annotated Libraries Using Quantitative High-Throughput Screening (AID 1296008). Also: nearly all actives have a fitted effect of over 60% in size. The following applies: Five cell lines viability, CellTiter-Glo ATP luminescence, 48-72 h; max response: stronger effect = lower value. The procedure, abridged: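 Cells exposed to compounds for 48 or 72 hr at 37 degrees Celsius. Viability read as ATP-coupled luminescence with CellTiter-Glo after 10 min at room temperature.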
(Cellular ATP, detected with luciferase, serves as a proxy for viable cell number.)
Consider `C[C@@H]1O[C@@H](O[C@H]2[C@H](O[C@H]3[C@H](O[C@H]4CC[C@@]5(C)C(CC[C@]6(C)C5CC=C5[C@@H]7CC(C)(C)C[C@@H](O)[C@]7(C)CC[C@]56C)[C@@]4(C)CO)O[C@H](C(=O)O)[C@@H](O)[C@@H]3O)O[C@H](CO)[C@H](O)[C@@H]2O)[C@H](O)[C@H](O)[C@H]1O` (some centres undefined), for which the compound was called inactive.

In the case of `OC[C@@]1(O)CO[C@@H](OC[C@H]2O[C@@H](OCc3ccccc3)[C@H](O)[C@@H](O)[C@@H]2O)[C@@H]1O`, the result was inactive. As to `COc1ccc2c(c1)C=C1Cn3c-2c(C2CCCCC2)c2ccc(cc23)C(=O)NS(=O)(=O)N(C)CCOCCN(C)C1=O`, the call was inactive. In the case of `CCNC(=O)C1CC(F)(c2ccc(CN3CCCC3)c(F)c2)C1` (centres undefined), the compound was classed as inactive. The same measure, in the same setting: then `CCC(=O)N1CCc2cc(OC)c(O)cc2C1`, with “inactive”. Take `O=C(Cc1ccc(Cl)cc1)Nc1cnccc1C(=O)O`: the max response is -20.9%. Regarding `O=C(O)C(Cc1ccccc1)NC(=O)C1CCCN1` (stereo not drawn) (H-Pro-Phe-OH; configuration not given here), the max response was -6.92%. For the compound `COc1c(C)c(OCC(O)C(C)(C)O)cc2c1CNC2=O` (centres undefined), the result was inactive. In the case of `Cc1c(O)cc2c(c1O)COC1(O)CCCOC21` (centres undefined), the max response is -19.1%. Turning to `C[C@H]1[C@H](C)CC[C@]2(C(=O)OC3OC(CO)C(O)C(O)C3O)CC[C@]3(C(=O)O)C(=CCC4[C@@]5(C)CC[C@H](O[C@@H]6O[C@@H](C)[C@H](OC7OC(CO)C(O)C(O)C7O)[C@@H](O)[C@H]6O)C(C)(C)C5CC[C@]43C)[C@H]12` (some centres undefined), the compound was called inactive. Consider `COc1cc(C(C)=O)ccc1O[C@@H]1O[C@H](CO[C@@H]2OC[C@@H](O)[C@H](O)[C@H]2O)[C@@H](O)[C@H](O)[C@H]1O`, for which the max response is -2.37%.

Turning to `COC(=O)c1[nH]c(=O)c2ccccc2c1-c1ccc[nH]1`, the compound was called inactive. Take `C=C1C2(C)CC3C4(C)OC(C5OC56C4=CC(=O)OC6(C)C)C3(C)C13C(=O)OC(C)C3(O)C2=O` (centres undefined): the result was inactive. Consider `O=C(O)Cn1nnc(-c2ccc(CN(CCCCOc3ccc(CN4CCCC4)cc3)CCc3ccccc3)cc2)n1`, for which the outcome was inactive.

Regarding `CC1CC2OCC3(O)CCC(O)C(C14CC(c1ccoc1)OC4=O)C23CO` (centres undefined), the call was inactive. For the compound `C=C(C(=O)O)[C@@H]1CC[C@H](C)[C@@H]2CC(=O)C(C)=C2C1`, the max response is -2.91%. Regarding `O=C(Cn1c2ccccc2c2nc3n(c(=O)c21)CCS3)N1CCCC1`, the result was inactive. On to `O=C(O)c1ccc(NC(=O)[C@H](CC2CCCC2)n2cnc(C(F)(F)F)c2)nc1`, for which the outcome was inactive.

For the compound `COC(=O)[C@H](Cc1ccc([N+](=O)[O-])cc1)NC(=O)c1cccc2ccccc12`, the max response was -4.67%. Consider `CC(=O)OCC1=CCC2C(C)(C)CCCC2(C)C12CCC(C)(CC(=O)O)O2` (centres undefined), for which the compound was classed as inactive.

In the case of `COc1cc(C(CO)C(OC2OC(CO)C(O)C(O)C2O)c2ccc(O)c(OC)c2)ccc1O` (centres undefined), the result was inactive.

Take `CCOC(=O)C1=C(N)Oc2ccc(Cl)cc2C1C(C#N)C(=O)OCC` (centres undefined): the compound was classed as inactive.

Consider `O=C(O)CC1CCC(c2ccc(-c3ccc(Nc4ccc(C(F)(F)F)nc4)cn3)cc2)CC1` (centres undefined), for which the compound was called inactive. Regarding `COC(=O)[C@@H](NC(=O)[C@H](CC(C)C)NC(=O)N(Cc1ccccc1)C[C@@H](O)[C@H](Cc1ccccc1)NC(=O)OC(C)(C)C)C(C)C`, the result was inactive. The same measure, in the same setting: then `CC(O)C(O)/C=C/C=C/C(=O)O[C@@H]1C=C(C(=O)O)[C@](O)(CO)[C@@]2(C)CCCC(C)(C)[C@H]12` (some centres undefined), with “inactive”.

For the compound `CCCCCOc1ccc(-c2cc(-c3ccc(C(=O)N[C@H]4C[C@@H](O)[C@@H](O)NC(=O)C5[C@@H](O)[C@@H](C)CN5C(=O)C([C@H](O)CC(N)=O)NC(=O)C([C@H](O)[C@@H](O)c5ccc(O)c(OS(=O)(=O)O)c5)NC(=O)C5C[C@@H](O)CN5C(=O)C([C@@H](C)O)NC4=O)cc3)no2)cc1` (stereo partly drawn) (X2-[Orn(4R-OH,5R-OH)][ξThr(3R)][ξPro(4R-OH)][ξhTyr(3S-OH,4S-OH,3'-OSO3H)][ξGln(3R-OH)][X3]; lactam 1-C), the compound was called inactive.

In the case of `CC(C)=C1CC2C(CCC2(C)O)C(C)(O)CC1=O` (centres undefined), the max response is -16.7%. On to `C[C@]1(OC(=O)/C=C/c2ccc(O)cc2)C[C@@H](O)[C@]2(O)C=CO[C@@H](O[C@@H]3O[C@H](CO)[C@@H](O)[C@H](O)[C@H]3O)C12` (some centres undefined), for which the compound was called inactive. On to `Cc1cc(-n2c(=O)[nH]c(=O)n(C)c2=O)ccc1Oc1ccc(SC(F)(F)F)cc1`, for which the outcome was inactive.
